Assay outcomes deposited in PubChem BioAssay by National Center for Advancing Translational Sciences (NCATS).
Sampled rows, rich in hits. Any-hit rate of the full collection: about 4.2%.
PLK1 PBD inh – qHTS for Inhibitors of PLK1-PDB (polo-like kinase 1 - polo-box domain): Primary Screen; Serine/threonine-protein kinase PLK1 (Homo sapiens), P53350; Plk1 PBD binding of FITC phosphopeptide, fluorescence polarization; Potency, µM, hits mostly inhibitors; actives 2.8% (n = 360,000); AID 720504, 2013; note: series mostly up to about 57 µM; nearly all actives have a fitted effect of over 65% in size
VDR inhibitor – Inhibitors of the vitamin D receptor (VDR): qHTS | Vitamin D3 receptor (Homo sapiens), P11473 | actives 0.93% (n = 400,000) | Potency, µM, usual class: inhibitors | AID 504847, 2011 | VDR-SRC2-3 peptide fluorescence polarization, 2 h
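FP read-out; VDR + SRC2-3 coactivator peptide; 23 nl compound by pintool; 2 h RT incubation; reagents held at 4 deg C, protected from light.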
Sfp inh – qHTS Assay for Inhibitors of Bacillus subtilis Sfp phosphopantetheinyl transferase (PPTase). Potency, µM, hits mostly inhibitors. actives 3.5% (n = 310,000). 4'-phosphopantetheinyl transferase ffp (Bacillus subtilis), Q9F4F7. Biochemical Sfp PPTase activity, qHTS;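 note: the enzyme is Sfp with the accession as filed and its product quenches rhodamine fluorescence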
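Fluorescence-quenching assay with 15 nM Sfp, 5 uM rhodamine-CoA and 12.5 uM BHQ-2-labelled ybbR peptide in pH 7.6 Hepes/MgCl2 buffer. Enzyme was pre-incubated with compound for 15 min at room temperature. Rate was taken from the 30-min fluorescence change (525/598 nm).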
ALOX12 inh – Primary qHTS assay for inhibitors of human arachidonate 12S-lipoxygenase (ALOX12): Round 2; Polyunsaturated fatty acid lipoxygenase ALOX12 (Homo sapiens), P18054; purified 12hLO, xylenol orange hydroperoxide absorbance; Potency, µM (series often up to 108 µM), hits mostly inhibitors; actives 1.1% (n = 580,000); AID 1671190, 2021
Target sequence (P18054 whole entry, looked up): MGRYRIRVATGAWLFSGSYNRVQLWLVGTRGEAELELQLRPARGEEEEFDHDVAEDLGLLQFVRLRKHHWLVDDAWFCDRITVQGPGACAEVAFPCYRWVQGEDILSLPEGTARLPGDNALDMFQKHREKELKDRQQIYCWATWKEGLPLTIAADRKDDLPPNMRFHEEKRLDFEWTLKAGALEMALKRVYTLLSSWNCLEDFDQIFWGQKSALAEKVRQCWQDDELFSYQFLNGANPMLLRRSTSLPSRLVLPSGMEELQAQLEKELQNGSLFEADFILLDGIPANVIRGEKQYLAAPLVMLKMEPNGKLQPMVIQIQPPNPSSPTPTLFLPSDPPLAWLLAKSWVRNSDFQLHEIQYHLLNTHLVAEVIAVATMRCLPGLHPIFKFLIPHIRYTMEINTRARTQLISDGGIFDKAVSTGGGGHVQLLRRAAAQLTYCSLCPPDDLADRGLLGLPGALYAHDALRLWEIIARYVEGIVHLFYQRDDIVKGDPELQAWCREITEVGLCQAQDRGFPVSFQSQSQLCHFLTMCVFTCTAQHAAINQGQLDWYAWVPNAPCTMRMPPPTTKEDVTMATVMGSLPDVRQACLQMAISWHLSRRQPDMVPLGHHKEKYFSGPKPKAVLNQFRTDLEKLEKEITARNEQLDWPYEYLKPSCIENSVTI
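Hydroperoxide product was detected by ferrous iron/xylenol orange as the 573 to 405 nm absorbance ratio. Arachidonic acid at 40 uM (final) was turned over for 30 min at room temperature by 150 nM human 12hLO, pH 7.0 Hepes buffer, after 15 min compound preincubation.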
Hits are given with their value; n = inactive; u = inconclusive; x = no result given; ! = not active in a repeat. Calls come from the whole dose curve; as a rule, active = well fitted curve in the direction sought with a large enough effect; inconclusive = small, poorly fitted or top-dose-only effect, or another doubt; inactive = no such curve, though single readings can be large; an effect the other way counts as inactive or inconclusive.

SMILES | PLK1 PBD inh | VDR inhibitor | Sfp inh | ALOX12 inh
Cc1cc(-c2nnc(-c3ccccc3)c(-c3ccccc3)n2)c(C)o1 | n | u | 14µM | u
Cc1ccc(SC(CC(=O)c2ccc(C)cc2)C(=O)O)cc1 (stereo not given) | u | 20µM | 11µM | n
O=C(CC1SC(=O)N(c2ccccc2)C1=O)Nc1ccc(Cl)cc1 (stereo not given) | 11µM | 40µM | n | u
COCCNC(=S)NC(=O)c1ccc(C(C)(C)C)cc1 | n | n | n | 12.6µM
NNCCc1ccccc1 | n | n | n | 5.4µM!
CC(=O)OCCn1c2nc(=O)[nH]c(=O)c-2nc2cc(C)c(C)cc21 | 0.844µM | n | n | n
COc1ccc(C=C2C=C(C(C)(C)C)C(=O)C(C(C)(C)C)=C2)cc1OC | 30µM | u | n | u
COc1ccc(C2=NN(C(=O)c3cccs3)C(O)(C(F)(F)F)C2)cc1 (stereo not given) | n | n | 45µM | n
COc1ccc(N(C)S(=O)(=O)c2cccc(C(=O)OCC(=O)Nc3sc4c(c3C#N)CCCCC4)c2)cc1 | n | n | n | n
Cc1nn(C)c(-c2n[nH]c(=S)n2-c2ccccc2)c1Cl | n | n | n | u
CC(=O)c1cccc(NC(=S)Nc2cccc3ccccc23)c1 | n | n | n | n
Cc1coc2c1C(=O)C(=O)c1c-2ccc2c1CCCC2(C)C | u | 28µM | n | 24µM!
Cc1c(-c2n[nH]c(=S)n2-c2ccc(Br)cc2)nnn1-c1ccc(Cl)cc1 | n | n | n | u
Cc1cc2c(cc(C(=O)NCc3cccnc3)n2Cc2ccc(Cl)cc2)o1 | n | n | 44.7µM | u
COc1ccc(/C=N/n2cnc3c([nH]c4ccccc43)c2=O)cc1CO | 11µM | u | n | n
Cc1cccc(C)c1NC(=O)C(c1ccc(C#N)cc1)n1c(=O)c(-c2ccco2)nc2ccccc21 (stereo not given) | n | x | x | 11µM
CC(C)C(=O)N1CCC1(C)C(=O)Nc1ccc(-n2cncn2)cc1 (stereo not given) | n | x | x | n
COc1cc(NC(=O)C2C3C=CC(C3)C2C(=O)O)ccc1NC(=O)c1ccccc1 (stereo not given) | n | n | 89µM | n
c1ccc(-c2cc(-c3ccc(N4CCOCC4)cc3)nc3ccccc23)cc1 | n | n | n | n
O=C(N/N=C/c1ccco1)c1cccc(N2Cc3ccccc3C2)c1 | 26.7µM | u | n | n
COC(=O)c1ccccc1NC(=O)CCn1nc(C)c2c(C)n(-c3ccccc3)nc2c1=O | x | n | x | n
CC(=O)c1ccc(N2CCN(C(=O)c3cccc(Oc4ccccc4)c3)CC2)cc1 | n | n | n | n
COc1cccc(Nc2nc(-c3ccccc3)no2)c1 | x | x | x | 39.8µM
COc1ccc(N2CCC(CNC(=S)Nc3cccc(C)c3)C2)cc1 (stereo not given) | u | n | n | u
Cc1sc(NC(=O)/C=C/c2ccco2)c(C(=O)OC(C)C)c1C | n | n | 32µM | u
SMILES | PLK1 PBD inh | VDR inhibitor | Sfp inh | ALOX12 inh
COc1cccc(-n2c(Cc3cc(=O)[nH]c(=O)[nH]3)nnc2SCC(=O)N2CCCCC2)c1 | n | n | n | 8.9µM
Cc1[nH]c(C)c(S(=O)(=O)NCCc2ccc(S(N)(=O)=O)cc2)c1C(=O)N1CCCC1 | 27µM | n | n | n
CN1CCO/C1=C(\C(Cl)=C(Cl)Cl)[N+](=O)[O-] | u | n | n | u
CNC(=S)N/N=C/c1ccco1 | n | n | 56.2µM | u
Cc1sc2ccccc2[n+]1CCC(C)S(=O)(=O)[O-] (stereo not given) | u | u | 45µM | n
COc1ccc(NC(=S)NCCCCCC(=O)C[N+](=O)[O-])cc1 | 24µM | u | n | u
CCOC(=O)C1CCN(C(=O)CC(NS(=O)(=O)c2ccc(OC)cc2)C(C)C)CC1 (stereo not given) | 3.77µM | u | n | x
Nc1nonc1-c1nc2ccccc2n1CC(=O)N/N=C/c1ccc(-c2cccc(C(=O)O)c2)o1 | u | n | 1µM | n
CC1Cc2ccccc2N1C(=O)Cn1nc(C(=O)O)c2ccccc2c1=O (stereo not given) | n | n | n | n
COc1ccc(-n2c(N)c(C(=O)NCc3ccco3)sc2=S)cc1 | n | n | n | n
CN1CCN(S(=O)(=O)c2ccc(N3CCN(C(=O)c4ccccc4)CC3)nc2)CC1 | n | n | n | n
O=C(O)c1ccccc1NS(=O)(=O)c1ccc(NNC(=S)Nc2ccc(OC(F)F)cc2)c([N+](=O)[O-])c1 | 11µM | u | u | 3.5µM
CCOC(=O)c1c(C)c(C(=O)NCc2ccco2)c(C)n1CC | n | n | n | n
CCCCNC(=S)Nc1ccc(Oc2ccccc2)cc1 | u | n | 50µM | u
CCOc1cc(CNCCSc2nnnn2C)ccc1OCc1ccc(Cl)cc1Cl | x | n | x | n
CCN(CC)CCC12CC3CC(CC(C3)C1)C2 | x | x | x | n
CN(C)c1cccc(-c2nnc(SCCCC#N)o2)c1 | n | n | u | u
COc1ccc(CN2CCN(C(=O)Nc3ccc(C)cc3)CC2)c(OC)c1OC | x | x | x | n
O=C(Nc1ccc(F)cc1)C(c1ccccc1)N1CCN(S(=O)(=O)c2c(F)cccc2F)CC1 (stereo not given) | n | n | n | n
COC(=O)N1C(=O)[C@](c2ccccc2)(C(C)C)N1C(=O)OC | u | n | n | n
O=C1CC(N2CCCCCC2)C(=O)N1c1ccc2c(c1)OCO2 (stereo not given) | n | n | n | n
S=C(NCc1ccco1)N/N=C/c1ccc(Cl)cc1 | n | n | n | 44.7µM
O=[N+]([O-])c1c(C(Cl)Cl)nn(-c2ccc(Cl)cc2)c1N1CCCCC1 | n | n | n | n
Cc1cccc(CNC(=O)c2ccc(NC(=O)C3=CSCCO3)cc2)c1 | 27µM | u | n | x
CC(=O)c1ccc(NC(=O)COc2ccccc2-c2nc(-c3cccc(C)c3)no2)cc1 | x | n | x | n
SMILES | PLK1 PBD inh | VDR inhibitor | Sfp inh | ALOX12 inh
Cc1occc1C(=O)N/N=C/c1ccccn1 | n | n | 63µM | n
CN(C)c1ccc(C=c2c3ccccc3n3c2c2ccccc2[n+]3C)cc1 | 24µM | n | x | 5µM
Cc1nc(N2CCCC2)cc(N2CCN(C(=O)c3cccc(C(F)(F)F)c3)CC2)n1 | x | x | x | n
COc1ccc(CN2CCNC(=O)C2CC(=O)N(C)Cc2ccncn2)c(OC)c1 (stereo not given) | n | n | n | n
Cc1nc(N=Nc2cc(S(=O)(=O)O)c3cc([N+](=O)[O-])cc(S(=O)(=O)O)c3c2)c(COP(=O)(O)O)c(C=O)c1O | x | 40µM! | 40µM! | n
O=C(CS(=O)(=O)c1cn(CC(=O)N2CCOCC2)c2ccccc12)NCc1ccccc1 | n | n | x | n
Cc1cc(F)ccc1S(=O)(=O)Nc1ncnc2sc3c(c12)CCC3 | 17µM | n | n | n
CCCCn1c(SCc2ccccc2C#N)nc2c(sc3ccccc32)c1=O | x | n | x | n
COc1cc(/C=N/Nc2ccc(F)cc2F)cc(OC)c1O | 27µM | n | n | u
CC1=C(/C=C/C(=C/C=C/C(C)=C/C(=O)O)c2ccc(C)cc2)C(C)(C)CCC1 | x | 22µM | u | u
COc1ccccc1OCCOCCOc1ccccc1Cl | n | n | n | n
CCCCN(CCCC)Cc1cc(=O)oc2cc(C)cc(C)c12 | n | x | x | u
CC1=NOC(=O)/C1=C\c1ccc(-c2ccc(Cl)c(C(=O)O)c2)o1 | 2.1µM | u | 56µM | u
